Read-out in experiment [1]: Tissue Factor, F3 (gene 2152)
As to the kind of experiment: BSK_CASM3C_TissueFactor: BioMAP Diversity Plus: CASM3C Assay for Tissue Factor Biomarker Activity (AID 2283052).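 Note: cell surface tissue factor protein level read by ELISA.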 The settings on record: primary human coronary artery smooth muscle cells; actives raise or lower the signal.

Read-out in experiment [2]: Interferon-gamma inducible Protein 10 (IP10), CXCL10 (gene 3627)
The experiment is described as follows: BSK_hDFCGF_IP10: BioMAP Diversity Plus: hDFCGF Assay for Interferon-gamma inducible Protein 10 (IP10) Biomarker Activity (AID 2283053). The settings on record: primary human foreskin fibroblasts; actives raise or lower the signal. In short, it runs like this: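 IP-10 levels, quantified by ELISA, are taken from human foreskin fibroblast cultures 24 h after chemical treatment, with DMSO serving as negative control and baseline for bidirectional analysis.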

Read-out in experiment [3]: Urokinase-type plasminogen activator receptor (uPAR), PLAUR (gene 5329)
As to the kind of experiment: BSK_CASM3C_uPAR: BioMAP Diversity Plus: CASM3C Assay for Urokinase-type plasminogen activator receptor (uPAR) Biomarker Activity (AID 2283054).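 Note: cell-surface uPAR protein level quantified by ELISA.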 To be noted: primary human coronary artery smooth muscle cells; actives raise or lower the signal.

Read-out in experiment [4]: Vascular cell adhesion molecule 1 (VCAM1), VCAM1 (gene 7412)
The experiment is described as follows: BSK_CASM3C_VCAM1: BioMAP Diversity Plus: CASM3C Assay for Vascular cell adhesion molecule 1 (VCAM1) Biomarker Activity (AID 2283055).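 Note: VCAM-1 protein level quantified by ELISA on the cells.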 To be noted: primary human coronary artery smooth muscle cells; actives raise or lower the signal.

Read-out in experiment [5]: Collagen III, COL3A1 (gene 1281)
The experiment is described as follows: BSK_hDFCGF_CollagenIII: BioMAP Diversity Plus: hDFCGF Assay for Collagen III Biomarker Activity (AID 2283056). The settings on record: primary human foreskin fibroblasts; actives raise or lower the signal. In short, it runs like this:
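hDFCGF primary human dermal fibroblasts; 24 h chemical exposure; collagen III by ELISA; bidirectional curve fit vs DMSO baseline (gain or loss of signal).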

Read-out in experiment [6]: Epidermal growth factor receptor (EGFR), EGFR (gene 1956)
The experiment is described as follows: BSK_hDFCGF_EGFR: BioMAP Diversity Plus: hDFCGF Assay for Epidermal growth factor receptor (EGFR) Biomarker Activity (AID 2283057). To be noted: primary human foreskin fibroblasts; actives raise or lower the signal. Summed up:
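Measured by ELISA: EGFR levels on primary human foreskin fibroblasts 24 h after chemical treatment, analysed relative to DMSO with bidirectional fitting.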

Read-out in experiment [7]: Interleukin-8 (IL8), CXCL8 (gene 3576)
As to the kind of experiment: BSK_hDFCGF_IL8: BioMAP Diversity Plus: hDFCGF Assay for Interleukin-8 (IL8) Biomarker Activity (AID 2283058). To be noted: primary human foreskin fibroblasts; actives raise or lower the signal. In short, it runs like this: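 ELISA read-out of IL-8 from primary human foreskin fibroblast cultures taken 24 h after dosing; values are bidirectional fits relative to DMSO vehicle.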

Experiment [8] is described as follows: BSK_hDFCGF_Proliferation: Cell Proliferation Assessment in the BioMAP Diversity Plus: hDFCGF Assay (AID 2283059).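 Note: curves fitted for both rise and fall of signal versus DMSO baseline.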 The settings on record: primary human foreskin fibroblasts. Summed up: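 Steps: dose primary human dermal fibroblasts (foreskin); […] fix in 10% TCA; stain with 0.1% SRB; read 560 nm; fit gain or loss of signal against DMSO.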
Read-out in experiment [9]: Macrophage colony-stimulating factor (MCSF), CSF1 (gene 1435)
As to the kind of experiment: BSK_hDFCGF_MCSF: BioMAP Diversity Plus: hDFCGF Assay for Macrophage colony-stimulating factor (MCSF) Biomarker Activity (AID 2283060). To be noted: primary human foreskin fibroblasts; actives raise or lower the signal. Summed up:
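ELISA read-out of M-CSF in human dermal foreskin fibroblast cultures, 24 h after chemical dosing; gain or loss of signal fitted bidirectionally relative to DMSO baseline.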

Experiment [10] in a line: BSK_hDFCGF_SRB: Viability Assessment in the BioMAP Diversity Plus: hDFCGF Assay (AID 2283061).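 Note: cells exposed to compound for 24 h before the read.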 To be noted: primary human foreskin fibroblasts. In short, it runs like this:
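Primary human foreskin fibroblasts; 24 h post-dose; fixed 10% TCA, stained 0.1% SRB, A560 read; total protein as overt cytotoxicity measure; curves fit bidirectionally vs DMSO control.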

Read-out in experiment [11]: TIMP metallopeptidase inhibitor 1 (TIMP1), TIMP1 (gene 7076)
As to the kind of experiment: BSK_hDFCGF_TIMP1: BioMAP Diversity Plus: hDFCGF Assay for TIMP metallopeptidase inhibitor 1 (TIMP1) Biomarker Activity (AID 2283062). To be noted: primary human foreskin fibroblasts; actives raise or lower the signal. Summed up:
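ELISA readout of TIMP-1 from human dermal foreskin fibroblast cultures 24 h post-dosing. Curves were fitted in both directions against DMSO baseline, with SRB total-protein staining in parallel cultures as a cytotoxicity check.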

Read-out in experiment [12]: Monokine induced gamma interferon (MIG), CXCL9 (gene 4283)
The experiment is described as follows: BSK_hDFCGF_MIG: BioMAP Diversity Plus: hDFCGF Assay for Monokine induced gamma interferon (MIG) Biomarker Activity (AID 2283063). To be noted: primary human foreskin fibroblasts; actives raise or lower the signal. In short, it runs like this: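 Fibroblasts (human foreskin, primary) dosed, 24 h, MIG by ELISA; fit bidirectional vs DMSO.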

Read-out in experiment [13]: Matrix Metallopeptidase 1 (MMP1), MMP1 (gene 4312)
As to the kind of experiment: BSK_hDFCGF_MMP1: BioMAP Diversity Plus: hDFCGF Assay for Matrix Metallopeptidase 1 (MMP1) Biomarker Activity (AID 2283064). To be noted: primary human foreskin fibroblasts; actives raise or lower the signal. Summed up: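 Primary human foreskin fibroblasts in the hDFCGF system were dosed with test chemical, and MMP1 was measured by ELISA 24 h later. Values come from bidirectional curve fitting against the DMSO baseline.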

Read-out in experiment [14]: Vascular cell adhesion molecule 1 (VCAM1), VCAM1 (gene 7412)
The experiment is described as follows: BSK_hDFCGF_VCAM1: BioMAP Diversity Plus: hDFCGF Assay for Vascular cell adhesion molecule 1 (VCAM1) Biomarker Activity (AID 2283065).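 For AC50: VCAM-1 protein level quantified by ELISA after 24 h chemical exposure.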 To be noted: primary human foreskin fibroblasts; actives raise or lower the signal. In short, it runs like this: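 ELISA read-out of VCAM-1 on human skin fibroblasts, 24 h post-dose; gain or loss of signal fitted bidirectionally against DMSO baseline.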

Read-out in experiment [15]: Plasminogen activator inhibitor-1 (PAI1), SERPINE1 (gene 5054)
The experiment is described as follows: BSK_hDFCGF_PAI1: BioMAP Diversity Plus: hDFCGF Assay for Plasminogen activator inhibitor-1 (PAI1) Biomarker Activity (AID 2283066). The settings on record: primary human foreskin fibroblasts; actives raise or lower the signal. Summed up: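 PAI-1 levels, determined by ELISA, served as the endpoint in human foreskin fibroblast cultures exposed to compound for 24 h, with DMSO as baseline.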

Read-out in experiment [16]: Intercellular Adhesion Molecule 1 (ICAM1), ICAM1 (gene 3383)
As to the kind of experiment: BSK_KF3CT_ICAM1: BioMAP Diversity Plus: KF3CT Assay for Intercellular Adhesion Molecule 1 (ICAM1) Biomarker Activity (AID 2283067). To be noted: primary human keratinocytes with fibroblasts; actives raise or lower the signal. Summed up:
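ELISA readout of ICAM-1; KF3CT human skin co-culture (keratinocytes + foreskin fibroblasts), 24 h post-dose; gain/loss fit vs DMSO baseline.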

Read-out in experiment [17]: Interferon-gamma inducible Protein 10 (IP10), CXCL10 (gene 3627)
The experiment is described as follows: BSK_KF3CT_IP10: BioMAP Diversity Plus: KF3CT Assay for Interferon-gamma inducible Protein 10 (IP10) Biomarker Activity (AID 2283068). The settings on record: primary human keratinocytes with fibroblasts; actives raise or lower the signal. Summed up: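 KF3CT co-culture (keratinocytes + foreskin fibroblasts), 24 h compound, IP-10 by ELISA; bidirectional fit vs DMSO baseline.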

A short description of experiment [18]: BSK_KF3CT_SRB: Viability Assessment in the BioMAP Diversity Plus: KF3CT Assay (AID 2283069).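 Note: total protein by sulforhodamine B staining as a cytotoxicity measure; read 24 h after compound addition.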 The settings on record: primary human keratinocytes with fibroblasts. In short, it runs like this:
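Human primary keratinocyte plus foreskin fibroblast co-culture exposed to chemicals for 24 h. Total protein measured by 0.1% sulforhodamine B staining after 10% TCA fixation, read at 560 nm; bidirectional fitting versus DMSO baseline.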

Read-out in experiment [19]: Interleukin-1 alpha (IL1a), IL1A (gene 3552)
As to the kind of experiment: BSK_KF3CT_IL1a: BioMAP Diversity Plus: KF3CT Assay for Interleukin-1 alpha (IL1a) Biomarker Activity (AID 2283070). To be noted: primary human keratinocytes with fibroblasts; actives raise or lower the signal. Summed up:
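Human keratinocyte plus foreskin fibroblast primary co-culture, sampled 24 h after chemical dosing. IL-1a measured by ELISA; responses fitted bidirectionally against DMSO baseline (negative control), so gain or loss of signal both count.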

Read-out in experiment [20]: TIMP metallopeptidase inhibitor 2 (TIMP2), TIMP2 (gene 7077)
The experiment is described as follows: BSK_KF3CT_TIMP2: BioMAP Diversity Plus: KF3CT Assay for TIMP metallopeptidase inhibitor 2 (TIMP2) Biomarker Activity (AID 2283071). To be noted: primary human keratinocytes with fibroblasts; actives raise or lower the signal. Summed up:
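Keratinocyte–fibroblast co-culture, 24 h exposure; TIMP-2 ELISA, DMSO-normalised bidirectional fit. Parallel SRB (0.1%, TCA-fixed, 560 nm) total-protein staining gauges cytotoxicity.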

Some structures have more than one record in an assay (separate samples or runs), and their calls can disagree. The source made the active and inactive calls. Rule for the calls: active = hit-call score of the fitted dose curve at least 0.9, where 1 is the maximum; inactive = score below 0.9.

Here are results for 5 molecules from PubChem BioAssay (EPA / NIEHS).

In the case of `CC(=O)S[C@@H]1CC2=CC(=O)CC[C@]2(C)[C@H]2CC[C@@]3(C)[C@@H](CC[C@@]34CCC(=O)O4)[C@H]12`, the result in experiment [1], in experiment [3], in [5], in [6], in [11] and in [14] was inactive. For the same molecule, the outcome in experiment [16], in [18] and in [20] was inactive. Further, the AC50 was 29900 nM (active) in experiment [2]; 16800 nM (active) in experiment [4]; 30600 nM (active) in experiment [7]; 20000 nM (active) in experiment [8]; 10600 nM (active) in experiment [9]; 26700 nM (active) in experiment [10]. Also, the concentration at half-maximal activity (AC50) in experiment [12] is 31200 nM (active); in experiment [13] it was 31300 nM (active); in [15], 10300 nM (active); in experiment [17], 33400 nM (active); in experiment [19], 30700 nM (active).

For `COCCO`, the result in experiment [1], in experiment [2], in experiment [3], in experiment [4], in experiment [5] and in experiment [6] was inactive. For the same molecule, the result in experiment [7], in experiment [8], in experiment [9], in experiment [10], in [11] and in [12] was inactive. Besides, the outcome in experiment [13], in [14], in experiment [15], in [16], in experiment [17] and in [18] was inactive. Moreover, the outcome in experiment [19] was inactive. For the same molecule, the AC50 in experiment [19] was 800 nM (active).

With `CCCCOC(=O)C(C)Oc1ccc(Oc2ccc(C(F)(F)F)cn2)cc1` (stereo not drawn), the result in experiment [1], in [2], in experiment [3], in experiment [4], in experiment [5] and in experiment [6] was inactive. The result in [7], in experiment [8], in [9], in experiment [10], in [11] and in [12] was inactive. The outcome in [13], in experiment [14], in experiment [15], in experiment [16], in experiment [17] and in [18] was inactive. Also, the outcome in experiment [19] and in experiment [20] was inactive.

On to `O=C(Nc1ccc([N+](=O)[O-])cc1Cl)c1cc(Cl)ccc1O`, for which the outcome in [1], in [4] and in experiment [7] was inactive. In addition, the AC50 in experiment [2] is 148 nM (active); in experiment [3], 148 nM (active); in experiment [5], 148 nM (active); in experiment [8], 148 nM (active); in [9], 912 nM (active); in experiment [10], 63 nM (active). Also, the AC50 in experiment [11] was 149 nM (active); in [12], 148 nM (active); in [13] it was 227 nM (active); in [14] it was 148 nM (active); in experiment [15], 148 nM (active); in experiment [16], 1240 nM (active). In addition, the AC50 is 148 nM (active) in experiment [17], 148 nM (active) in experiment [18] and 735 nM (active) in experiment [19].

As to `O=C(c1ccc(O)cc1O)c1ccc(O)cc1O`, the result in experiment [1], in experiment [2], in [3], in experiment [4], in experiment [5] and in [6] was inactive. In addition, the outcome in experiment [7], in [8], in [9], in experiment [10], in experiment [11] and in [12] was inactive. Besides, the outcome in experiment [13], in experiment [14], in experiment [15], in [16], in [17] and in [18] was inactive. Besides, the outcome in experiment [19] and in [20] was inactive.
